Measurements as given in PubChem BioAssay (Tox21).
Inconclusive results are not listed. Calls of active or inactive are those of the source. Unless noted, calls come from the whole dose curve; as a rule, active = well fitted curve in the direction sought with a large enough effect in the repeat runs; inconclusive = weak or mixed curves; inactive = no such curve, though single readings can be large; an effect the other way counts as inactive or inconclusive.

Columns and labels:
[1] = qHTS assay to identify aromatase inhibitors - cell viability counter screen (AID 743084);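 note: cells stimulated with testosterone during compound exposure; nearly all actives have a fitted effect of over 55% in size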
[2] = biological target: Aryl hydrocarbon receptor (Homo sapiens) (UniProt P35869); test: qHTS assay to identify small molecule that activate the aryl hydrocarbon receptor (AhR) signaling pathway (AID 743085);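 note: HG2L7.5c1 human HepG2 liver cells with stably integrated DRE-driven firefly reporter; series mostly up to about 70 µM; nearly all actives have a fitted effect of over 15% in size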
Chain of Aryl hydrocarbon receptor (Homo sapiens) (P35869 whole entry, looked up): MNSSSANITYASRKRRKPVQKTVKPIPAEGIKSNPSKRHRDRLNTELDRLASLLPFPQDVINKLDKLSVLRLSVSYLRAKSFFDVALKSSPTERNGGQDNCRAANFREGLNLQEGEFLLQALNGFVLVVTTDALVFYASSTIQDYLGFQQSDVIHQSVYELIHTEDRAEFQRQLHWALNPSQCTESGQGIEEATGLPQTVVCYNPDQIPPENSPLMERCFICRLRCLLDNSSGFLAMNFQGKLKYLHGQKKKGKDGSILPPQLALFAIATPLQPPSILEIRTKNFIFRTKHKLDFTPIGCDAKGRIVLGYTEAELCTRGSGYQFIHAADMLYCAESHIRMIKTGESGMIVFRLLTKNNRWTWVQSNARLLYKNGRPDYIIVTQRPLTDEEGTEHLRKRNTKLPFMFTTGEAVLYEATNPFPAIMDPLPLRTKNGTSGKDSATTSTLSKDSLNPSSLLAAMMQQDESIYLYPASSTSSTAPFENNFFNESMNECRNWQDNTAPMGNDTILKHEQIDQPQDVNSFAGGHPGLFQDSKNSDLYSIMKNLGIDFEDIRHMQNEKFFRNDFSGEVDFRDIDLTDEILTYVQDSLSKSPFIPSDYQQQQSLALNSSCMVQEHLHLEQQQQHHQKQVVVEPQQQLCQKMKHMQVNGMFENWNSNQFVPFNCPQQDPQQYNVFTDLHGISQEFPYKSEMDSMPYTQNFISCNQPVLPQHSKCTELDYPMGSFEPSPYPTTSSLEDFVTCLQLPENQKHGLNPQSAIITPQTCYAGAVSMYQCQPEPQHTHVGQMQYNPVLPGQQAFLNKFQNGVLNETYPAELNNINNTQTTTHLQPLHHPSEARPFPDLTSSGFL
Summary of the method: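 24 h compound exposure, 37C, HepG2-derived HG2L7.5c1 cells with DRE-responsive luciferase. Readouts: fluorescence viability, then luminescence at room temperature after 30 min.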

[3] = biological target: Peroxisome proliferator-activated receptor gamma (Homo sapiens) (UniProt P37231); test: qHTS assay to identify small molecule antagonists of the peroxisome proliferator-activated receptor gamma (PPARg) signaling pathway (AID 743191; calls by dose curve; note: series mostly up to about 63 µM; nearly all actives have a fitted effect of over 30% in size)
Chain of Peroxisome proliferator-activated receptor gamma (Homo sapiens) (P37231 whole entry, looked up): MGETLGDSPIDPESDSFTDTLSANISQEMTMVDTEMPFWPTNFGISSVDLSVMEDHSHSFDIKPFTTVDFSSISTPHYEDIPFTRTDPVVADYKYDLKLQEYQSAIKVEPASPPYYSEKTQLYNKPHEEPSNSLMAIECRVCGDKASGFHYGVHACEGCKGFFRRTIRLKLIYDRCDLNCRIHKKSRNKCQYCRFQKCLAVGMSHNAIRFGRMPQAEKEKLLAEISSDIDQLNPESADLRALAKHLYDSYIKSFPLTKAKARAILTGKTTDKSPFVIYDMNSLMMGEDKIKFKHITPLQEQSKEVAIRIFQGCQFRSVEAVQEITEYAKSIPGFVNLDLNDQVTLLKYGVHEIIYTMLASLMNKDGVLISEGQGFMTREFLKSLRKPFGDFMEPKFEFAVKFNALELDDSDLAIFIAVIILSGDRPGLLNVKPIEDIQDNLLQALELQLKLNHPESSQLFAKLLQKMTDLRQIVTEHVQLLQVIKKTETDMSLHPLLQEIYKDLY
Summary of the method: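 Beta-lactamase reporter under UAS control in HEK293H PPARg-bla cells; compound treatment 17 h at 37C. Read-out: fluorescence intensity after 1 h room-temperature incubation with LiveBLAzer B/G FRET substrate.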

[4] = qHTS assay to identify small molecule antagonists of the peroxisome proliferator-activated receptor gamma (PPARg) signaling pathway - cell viability counter screen (AID 743194); note: nearly all actives have a fitted effect of over 55% in size
Summary of the method: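 Viability was measured as CellTiter-Glo luminescence in GeneBLAzer PPARg UAS-bla HEK293H cells. These cells had been exposed 17 h at 37 C to compounds together with rosiglitazone at 50 nM final, with the beta-lactamase readout taken in the same wells.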

[5] = qHTS assay for small molecule agonists of the antioxidant response element (ARE) signaling pathway (AID 743202; active = well fitted activation curve with a large enough effect in the signal ratio in the repeat runs, not every such curve was filed as active; the % refers to the signal ratio)
Summary of the method: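 Quantitative high-throughput format in HepG2 cells bearing an integrated ARE-beta-lactamase reporter. Compound exposure lasted 16 h at 37 C, and fluorescence was read 2 h after adding LiveBLAzer B/G substrate at room temperature.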

[6] = qHTS assay for small molecule activators of the heat shock response signaling pathway - cell viability counter screen (AID 743209); note: nearly all actives have a fitted effect of over 50% in size
Summary of the method: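 Readout: CellTiter-Glo luminescence, 30 min at room temperature. System: HSE-bla HeLa cells, 1500/well, plated overnight. Treatment: compounds in DMSO, 5 h at 37 C.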

[7] = qHTS assay for small molecule activators of the heat shock response signaling pathway (AID 743210; active = well fitted activation curve with a large enough effect in the signal ratio in the repeat runs, with a control signal flat, not every such curve was filed as active; the % refers to the signal ratio;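 note: HeLa cells with beta-lactamase reporter driven by heat shock elements; series mostly up to about 63 µM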)
Summary of the method: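 HeLa HSE-bla cells, overnight plating; cpd in DMSO 5 h, 37 C; LiveBLAzer B/G FRET substrate 2.5 h RT; fluorescence intensity read.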

[8] = qHTS assay to identify small molecule that activate the aryl hydrocarbon receptor (AhR) signaling pathway - cell viability counter screen (AID 743086);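 note: HepG2 liver cells carrying the AhR DRE luciferase reporter; series mostly up to about 70 µM; nearly all actives have a fitted effect of over 45% in size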
Summary of the method: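 Cytotoxicity counter screen: CellTiter-Fluor signal (30 min, 37 C) in 4000 HepG2 cells/well carrying the DRE-luciferase reporter, following 24 h compound exposure at 37 C.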

[9] = biological target: Peroxisome proliferator-activated receptor gamma (Homo sapiens) (UniProt P37231); test: qHTS assay to identify small molecule agonists of the peroxisome proliferator-activated receptor gamma (PPARg) signaling pathway (AID 743094; active = well fitted activation curve with a large enough effect in the signal ratio in the repeat runs, not every such curve was filed as active; the % refers to the signal ratio)
Summary of the method: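 Compounds dissolved in DMSO were added to PPARg UAS-bla HEK293H cells for 17 h at 37C, and reporter expression was quantified by fluorescence intensity after 1 h with LiveBLAzer B/G FRET substrate.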

[10] = qHTS assay for small molecule agonists of the antioxidant response element (ARE) signaling pathway - cell viability counter screen (AID 743203; calls by dose curve; note: nearly all actives have a fitted effect of over 55% in size)
Summary of the method: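 Following 16 hrs of compound treatment at 37C, HepG2 cells with an ARE-controlled beta-lactamase gene were lysed with CellTiter-Glo. Luminescence was read after 30 min at room temperature.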

Measured: Potency

CCOC(=O)C1=NN(c2ccccc2)C(=O)C1
not listed: [8] | [9] | [10]
inactive: all other assays above

O=C(Cl)c1ccc([N+](=O)[O-])cc1
not listed: [2]
inactive: all other assays above

O=C(c1ccccc1)c1ccc2n1CCC2C(=O)O (stereo unspecified)
not listed: [8] | [9]
inactive: all other assays above

CNCC[C@@H](Oc1ccccc1C)c1ccccc1
inactive: [1] | [2] | [4] | [10] | [7]

CC(C(=O)O)c1ccc(C(=O)c2ccccc2)s1 (stereo unspecified)
not listed: [2] | [9]
inactive: all other assays above

O=C1c2cccc(O)c2C(=O)c2c(O)cc(CO)cc21
inactive: [1] | [2] | [4] | [10] | [6] | [7]

CN1CCN(C2=Nc3cc(Cl)ccc3Nc3ccccc32)CC1
inactive: [1] | [2] | [4] | [10] | [6] | [7]

Cc1ccccn1
not listed: [2] | [3] | [9]
inactive: all other assays above

CCCOc1ccc2nc(NC(=O)OC)[nH]c2c1
not listed: [2] | [5]
inactive: all other assays above

Cc1cccc(Oc2ccccc2)c1
not listed: [2] | [9]
inactive: all other assays above

Cc1ncsc1CCO
inactive: [1] | [2] | [5] | [10] | [6] | [7]

CCOC(=O)C1=C(C)NC(C)=C(C(=O)OC)C1c1cccc([N+](=O)[O-])c1 (stereo unspecified)
not listed: [2] | [3]
inactive: all other assays above

Cc1c(Cn2ccnc2)c2ccccc2n1CCC(=O)O
not listed: [2] | [5]
inactive: all other assays above

O=C1[C@H](CC[C@H](O)c2ccc(F)cc2)[C@@H](c2ccc(O)cc2)N1c1ccc(F)cc1
inactive: [1] | [8] | [9] | [4] | [6] | [7]

Cc1cccc(C(C)(C)C)c1O
not listed: [2] | [9]
inactive: all other assays above

C1CCC2OC2C1 (stereo unspecified)
inactive: [1] | [8] | [3] | [10] | [6] | [7]

CC(=O)N(O)CCCCCNC(=O)CCC(=O)N(O)CCCCCNC(=O)CCC(=O)N(O)CCCCCN
inactive: [1] | [2] | [4] | [10] | [6] | [7]

Cc1ccc(C(N)=O)cc1N
not listed: [2] | [3]
inactive: all other assays above

O=S1(=O)N=C(O)c2ccccc21
inactive: [1] | [8] | [4] | [5] | [10] | [6]

CCN(CC)CCOC(=O)C1(c2ccccc2)CCCC1
not listed: [2]
inactive: all other assays above

CC1=CC(=O)/C(=C(/C)O)C(=O)O1
not listed: [2] | [3]
inactive: all other assays above

CCCCCCCCCC=O
inactive: [1] | [2] | [4] | [10] | [6] | [7]

CC(=O)N(CC(=O)N(C)C)c1ccccc1
inactive: [4] | [10] | [6] | [7]

CC(=O)c1ccc2c(c1)[C@H](NC(=O)c1ccc(F)cc1)[C@@H](O)C(C)(C)O2
not listed: [1] | [3] | [5]
inactive: all other assays above

CC1CCc2cc(F)cc3c(=O)c(C(=O)O)cn1c23 (stereo unspecified)
inactive: [8] | [4] | [5] | [10] | [6] | [7]

Nc1ccc(C(=O)N2CC3CC(CN(Cc4ccccc4)C3)C2)cc1
inactive: [4] | [5] | [10] | [6]

CCCC(C)C
not listed: [1] | [3]
inactive: all other assays above

O=C1Nc2cc(Cl)ccc2Oc2ccccc21
inactive: [3] | [4] | [10] | [6] | [7]

CC(C)(C)c1cc(O)c(C(C)(C)C)cc1O
inactive: [2] | [8] | [9] | [6] | [7]
